A selection: hits, their analogues and other compounds. The true share with any hit is near 12%.
ROMK primary: modulators of human ROMK potassium channel; P48048; AID 1918; 130,000 compounds, 2% hits; B-score at 10 µM; Tet-inducible ROMK, thallium flux fluorescence; actives lie on both sides;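 active = signal ratio slope over the read window, or its plate-corrected B-score, at least 3 SD from the plate mean, either direction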;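 also: B-score of the F/F0 ratio slope over 7 to 12 s after thallium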
Target sequence (P48048 whole entry, looked up): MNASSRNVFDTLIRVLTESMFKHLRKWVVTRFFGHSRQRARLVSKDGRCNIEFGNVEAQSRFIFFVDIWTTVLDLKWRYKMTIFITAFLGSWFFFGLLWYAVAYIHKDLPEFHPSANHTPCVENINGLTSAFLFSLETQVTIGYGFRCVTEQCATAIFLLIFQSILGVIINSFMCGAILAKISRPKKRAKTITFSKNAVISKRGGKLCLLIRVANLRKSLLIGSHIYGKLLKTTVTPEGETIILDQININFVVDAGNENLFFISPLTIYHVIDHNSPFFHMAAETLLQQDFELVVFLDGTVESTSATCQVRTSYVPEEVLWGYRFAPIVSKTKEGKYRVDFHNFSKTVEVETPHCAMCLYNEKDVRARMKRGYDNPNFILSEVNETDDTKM
KCC2 mod: modulates chloride dependent transport by human KCC2. KCC2 cells, thallium flux FluoZin-2 fluorescence. 190,000 compounds, 2.2% hits. B-score of Tl+ flux slope (higher = more flux/activation; lower = inhibition) at 10 µM;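 active = thallium flux slope and its plate-corrected score both differing from the plate sample mean at a set confidence after two filtering rounds, in either direction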;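 also: slope of fluorescence scaled to starting intensity during 10 to 20 s after thallium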
WT yeast gro inh: growth inhibition of WT yeast, mitochondrial fusion screen; mitochondrial fusion phenotypic screen, WT strain; inhibition, % at 10 µM; 190,000 compounds, 2.1% hits; AID 1362; in the data active = inhibition above about 58%; tested in S. cerevisiae
m-calpain inh: blocks pig calpain II enzyme activity. 220,000 compounds, 0.37% hits. inhibition, % at 16 µM. purified calpain II, fluorogenic peptide substrate, 30 min;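 active = inhibition above about 50%, limit read from the data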
L major viab: reduces viability of Leishmania major promastigotes | resazurin fluorescence viability | inhibition, % at 10 µM | 200,000 compounds, 9% hits; in the data active = inhibition above about 50%;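 also: promastigotes grown with compound for 44 hours at 28 °C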
KCC2 secondary: KCC2 (human) modulation, secondary assay | shares compounds with KCC2 mod | 3,700 compounds, 15% hits | HEK293-KCC2, thallium flux, FluoZin2 fluorescence; stronger effect = higher value | AID 1713 | normalised thallium flux (F/F0 slope) at 10 µM;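 active = thallium flux slope above the same plate's solvent-only control mean plus 3 SD; inconclusive = the two replicate wells disagree; inactive = no significant difference from solvent-only control wells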
KCC2 bumet counter: bumetanide-insensitive thallium flux in KCC2 cells with ouabain, counter-screen; shares compounds with KCC2 mod; HEK293-KCC2 + bumetanide/ouabain, thallium flux FluoZin2; stronger effect = higher value; normalized thallium flux at 10 µM; 3,700 compounds, 49% hits; AID 1714;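 active = thallium entry rate above the same plate's blocked-transporter control wells by more than 3 SD; inconclusive = the two repeat wells disagree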;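 also: raw slope of fluorescence over initial fluorescence between 10 and 20 s after thallium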
KCC2 secondary2: confirmation of human KCC2 transport modulators | shares compounds with KCC2 mod | HEK293-KCC2, thallium flux FluoZin2 fluorescence; actives lie on both sides; F/F0 rise rate, 10–20 s post-thallium | normalized thallium flux at 10 µM | 3,700 compounds, 23% hits | AID 1715;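 active = thallium flux slope more than 3 SD above or below the plate's solvent-only control mean, mostly below; inconclusive = the two repeat wells disagreed; inactive = no significant shift from solvent-only controls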
HEK293 Tl flux: parental HEK flux effect, counter-screen; shares compounds with KCC2 mod; HEK293 parental cells, thallium flux FluoZin2, ouabain; baseline-ratio fluorescence slope, 10–20 s after thallium; thallium flux rate (normalised fluorescence) at 10 µM; 3,700 compounds, 46% hits; AID 1716;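 active = thallium flux rate significantly above the same plate's solvent-only control wells, beyond their mean plus 3 SD; inconclusive = the two replicate wells gave conflicting results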
KCC2 ouabain: KCC2 (human) modulation, ouabain retest | raw Tl+ flux slope (below DMSO = inhibition, above = activation) at 10 µM | HEK293-KCC2, thallium flux FluoZin2 fluorescence; bidirectional: low = inhibitor, high = activator | 3,700 compounds, 48% hits | shares compounds with KCC2 mod | AID 1717;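 active = thallium flux slope beyond 3 SD from same-plate DMSO control mean in most replicates, usually higher, sometimes lower; inconclusive = repeat tests gave conflicting results; inactive = no significant difference from controls in most replicates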;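 also: slope of initial-normalized fluorescence between seconds 10 and 20 after thallium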
HEK counter2: parental HEK flux effect, counter-screen 2 | AID 1718 | shares compounds with KCC2 mod | HEK293 parental, thallium flux FluoZin-2 fluorescence slope | thallium flux slope at 10 µM | 3,700 compounds, 33% hits;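 active = thallium flux slope above the same plate's solvent-control mean plus 3 SD in both duplicate wells; inconclusive = duplicate wells that disagreed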;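 also: run without ouabain in cells lacking the KCC2 cotransporter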
Numbers stand for hits.

What do the screens show for `O=C(NCc1ccccc1)c1sc(=S)n2c1[nH]c(=O)c1ccccc12`?
KCC2 mod: 20; WT yeast gro inh: inactive; m-calpain inh: inactive; L major viab: inactive; KCC2 secondary: inactive; KCC2 bumet counter: 0.0649; KCC2 secondary2: inconclusive; HEK293 Tl flux: 0.0561; KCC2 ouabain: 0.0537; HEK counter2: 0.0452

How did CCC(=O)N1CCc2cc(OC)c(OC)cc2C1COc1ccccc1OC (centres undefined) do in these assays?
ROMK primary: inactive; KCC2 mod: -5; WT yeast gro inh: inactive; m-calpain inh: inactive; L major viab: inactive; KCC2 secondary: inactive; KCC2 bumet counter: inactive; KCC2 secondary2: inactive; HEK293 Tl flux: inactive; KCC2 ouabain: inactive; HEK counter2: inactive

What do the screens show for `CCn1c(CSc2nc3ccccc3n2C)nc2ccccc21`?
KCC2 mod: -4; WT yeast gro inh: inactive; m-calpain inh: inactive; L major viab: inactive; KCC2 secondary: inconclusive; KCC2 bumet counter: inactive; KCC2 secondary2: 0.022; HEK293 Tl flux: inconclusive; KCC2 ouabain: 0.014; HEK counter2: inactive

Results for Cc1n[nH]c(C)c1S(=O)(=O)N(CC(=O)Nc1ccc2c(c1)OCCO2)c1ccc(C(C)C)cc1 ?
KCC2 mod: -5.1; WT yeast gro inh: inactive; m-calpain inh: inactive; L major viab: 56; KCC2 secondary: inconclusive; KCC2 bumet counter: inconclusive; KCC2 secondary2: inactive; HEK293 Tl flux: inactive; KCC2 ouabain: 0.016; HEK counter2: inactive

How did COc1ccccc1CNc1n[nH]c(NCc2ccccc2OC)n1 do in these assays?
ROMK primary: inactive; WT yeast gro inh: inactive; m-calpain inh: inactive; L major viab: inactive; KCC2 secondary: inconclusive; KCC2 bumet counter: inactive; KCC2 secondary2: inactive; HEK293 Tl flux: inactive; KCC2 ouabain: inactive; HEK counter2: inactive

How did OCCC1CN(Cc2cn[nH]c2C2CCCCC2)CCN1C1CCCC1 (centres undefined) do in these assays?
ROMK primary: inactive; KCC2 mod: inactive; WT yeast gro inh: inactive; m-calpain inh: inactive; L major viab: inactive

How did O[C@@H]1COC(Nc2ccc(N=Nc3ccccc3)cc2)C[C@@H]1O (some centres undefined) do in these assays?
ROMK primary: inactive; KCC2 mod: inactive; m-calpain inh: inactive

Results for CC(C)Oc1ccccc1OCCCOc1cccc2cccnc12 ?
ROMK primary: inactive; KCC2 mod: -3.75; WT yeast gro inh: 81.4; m-calpain inh: inactive; L major viab: inactive; KCC2 secondary: inactive; KCC2 bumet counter: inactive; KCC2 secondary2: inconclusive; HEK293 Tl flux: inactive; KCC2 ouabain: 0.0168; HEK counter2: inactive

Results for O=[N+]([O-])c1cccc(C(=Nc2ccccc2)NO)c1 ?
KCC2 mod: inactive; WT yeast gro inh: inactive; m-calpain inh: inactive; L major viab: inactive

What do the screens show for `OC1(c2ccc3c(c2)OCO3)CCN(Cc2ccc(F)cc2)CC1`?
KCC2 mod: inactive; m-calpain inh: inactive

What do the screens show for `COc1ccc(C)cc1NC(=O)NCc1ccc(F)cc1`?
ROMK primary: inactive; KCC2 mod: inactive; WT yeast gro inh: inactive; m-calpain inh: inactive; L major viab: inactive

Results for Cc1ccc(OCCNC(=O)C2CCCCC2)cc1 ?
ROMK primary: inactive; KCC2 mod: inactive; WT yeast gro inh: inactive; m-calpain inh: inactive; L major viab: inactive

How did CCOCCCn1c(SCC(=O)NCc2ccc3c(c2)OCO3)nc2ccccc2c1=O do in these assays?
ROMK primary: inactive; KCC2 mod: inactive; WT yeast gro inh: inactive; m-calpain inh: inactive; L major viab: inactive

What do the screens show for `Fc1ccc(C2CC(c3ccco3)=NN2c2ccccc2)cc1` (centres undefined)?
ROMK primary: inactive; WT yeast gro inh: inactive; m-calpain inh: inactive; L major viab: inactive

How did Cc1ccc(C)c(NC(=O)CSc2nnc(-c3ccccc3C)o2)c1 do in these assays?
KCC2 mod: inactive; WT yeast gro inh: inactive; m-calpain inh: inactive; L major viab: inactive

What do the screens show for `O=C(COc1cccc2cccnc12)Nc1ccccc1N1CCOCC1`?
ROMK primary: inactive; KCC2 mod: -5.6; WT yeast gro inh: inactive; m-calpain inh: inactive; L major viab: inactive; KCC2 secondary: inconclusive; KCC2 bumet counter: inactive; KCC2 secondary2: inactive; HEK293 Tl flux: 0.005; KCC2 ouabain: inactive; HEK counter2: inconclusive

How did O=C(CSc1nnc(C2CC2)n1Cc1ccccc1)c1cc2ccccc2o1 do in these assays?
ROMK primary: inactive; KCC2 mod: -3.8; WT yeast gro inh: inactive; m-calpain inh: inactive; L major viab: inactive; KCC2 secondary: inactive; KCC2 bumet counter: inconclusive; KCC2 secondary2: 0.024; HEK293 Tl flux: inactive; KCC2 ouabain: inconclusive; HEK counter2: inactive

Results for O=C(c1cc2c(s1)CCCC2)N1CCN(C(=O)C2CCCO2)CC1 (centres undefined) ?
ROMK primary: inactive; WT yeast gro inh: inactive; m-calpain inh: inactive; L major viab: inactive

Results for Cc1ccc(NC(=O)NC(=O)CN2C(=O)NC3(CCCCCCC3)C2=O)c(C)c1 ?
KCC2 mod: -5.5; WT yeast gro inh: inactive; m-calpain inh: inactive; L major viab: inactive; KCC2 secondary: inactive; KCC2 bumet counter: inactive; KCC2 secondary2: inactive; HEK293 Tl flux: inactive; KCC2 ouabain: inactive; HEK counter2: inactive

Results for Oc1[nH]c2ccc(Br)cc2c1N=NC(=S)Nc1ccc(F)cc1 ?
ROMK primary: inactive; KCC2 mod: 25; m-calpain inh: inactive; KCC2 secondary: inactive; KCC2 bumet counter: 0.033; KCC2 secondary2: inconclusive; HEK293 Tl flux: 0.015; KCC2 ouabain: 0.031; HEK counter2: 0.018

How did O=C(NN=C1CCCCCCC1)c1ccc2ccccc2n1 do in these assays?
ROMK primary: inactive; KCC2 mod: 22.5; WT yeast gro inh: inactive; m-calpain inh: inactive; L major viab: inactive; KCC2 secondary: inactive; KCC2 bumet counter: 0.0381; KCC2 secondary2: inconclusive; HEK293 Tl flux: 0.0265; KCC2 ouabain: 0.035; HEK counter2: 0.0207

Results for N#Cc1c(Cl)nc(SCc2ccccc2)nc1-c1ccccc1 ?
KCC2 mod: -4.9; WT yeast gro inh: inactive; m-calpain inh: inactive; L major viab: inactive; KCC2 secondary: inactive; KCC2 bumet counter: inactive; KCC2 secondary2: 0.024; HEK293 Tl flux: 0.0055; KCC2 ouabain: 0.014; HEK counter2: 0.0083

What do the screens show for `CCCCCn1c(=S)[nH]c2ncccc2c1=O`?
KCC2 mod: 56.6; WT yeast gro inh: inactive; m-calpain inh: inactive; L major viab: inactive; KCC2 secondary: 0.0379; KCC2 bumet counter: 0.12; KCC2 secondary2: 0.0465; HEK293 Tl flux: inconclusive; KCC2 ouabain: 0.0938; HEK counter2: 0.036

Compound activity: PubChem, several laboratories
